Screening data as filed in PubChem.
NPR1 antag – blocks ANP-stimulated signaling of human Npr1 receptor; P16066; HEK293 hNpr1 GloSensor cGMP, ANP-stimulated luminescence; Potency, µM (doses to about 46.3 µM), for inactives: top-dose activity change, negative = inhibition, usual class: inhibitors; hit rate 1.6% among 76,000; AID 1347048; calls by dose curve; note: nearly all actives have a fitted effect of over 60% in size
Target sequence (P16066 whole entry, looked up): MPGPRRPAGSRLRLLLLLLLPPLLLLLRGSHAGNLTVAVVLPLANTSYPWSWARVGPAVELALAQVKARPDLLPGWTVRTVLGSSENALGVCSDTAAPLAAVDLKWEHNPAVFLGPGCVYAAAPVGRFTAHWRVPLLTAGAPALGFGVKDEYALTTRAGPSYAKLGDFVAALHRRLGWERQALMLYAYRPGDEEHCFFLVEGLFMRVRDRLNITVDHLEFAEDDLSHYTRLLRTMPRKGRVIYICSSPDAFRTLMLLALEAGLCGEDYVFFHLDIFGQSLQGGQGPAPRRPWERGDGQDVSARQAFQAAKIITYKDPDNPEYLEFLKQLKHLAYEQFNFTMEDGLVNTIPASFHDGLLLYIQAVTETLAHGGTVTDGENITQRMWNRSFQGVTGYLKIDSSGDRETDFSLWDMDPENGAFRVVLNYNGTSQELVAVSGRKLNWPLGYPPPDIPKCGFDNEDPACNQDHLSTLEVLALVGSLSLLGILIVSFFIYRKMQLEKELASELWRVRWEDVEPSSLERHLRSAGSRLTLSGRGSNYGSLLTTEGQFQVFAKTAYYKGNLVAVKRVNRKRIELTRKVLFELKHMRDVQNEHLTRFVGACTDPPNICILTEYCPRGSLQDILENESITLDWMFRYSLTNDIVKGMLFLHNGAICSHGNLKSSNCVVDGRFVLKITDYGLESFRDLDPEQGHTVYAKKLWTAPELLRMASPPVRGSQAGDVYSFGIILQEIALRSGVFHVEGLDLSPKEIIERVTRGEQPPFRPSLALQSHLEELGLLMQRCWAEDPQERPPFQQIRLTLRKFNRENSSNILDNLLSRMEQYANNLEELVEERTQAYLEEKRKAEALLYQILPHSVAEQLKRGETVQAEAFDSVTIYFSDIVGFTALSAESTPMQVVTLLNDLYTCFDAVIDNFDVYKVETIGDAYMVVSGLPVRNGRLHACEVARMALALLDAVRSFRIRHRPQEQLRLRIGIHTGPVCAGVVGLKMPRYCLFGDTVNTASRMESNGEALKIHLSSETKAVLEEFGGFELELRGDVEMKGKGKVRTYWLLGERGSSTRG
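HEK293 cells stably expressing human Npr1 and cGMP GloSensor pGS-40F, loaded 2 h with 2% GloSensor reagent, given compound 30 min at room temperature. Luminescence read before and 20 min after 0.1 nM hNppA.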
GPT2 inhibitor – GPT2 alanine aminotransferase inhibition; Recombinant GPT2, coupled pyruvate oxidase/HRP Amplex Red fluorescence; Q8TD30; Potency, µM (doses to about 57.7 µM), for inactives: at the highest dose activity change, negative = inhibition, hits mostly inhibitors; AID 1671188; hit rate 0.25% among 100,000; note: nearly all actives have a fitted effect of over 60% in size
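Fluorescence of coupled pyruvate oxidase/HRP/Amplex Red system (50uM Amplex, 30 min, dark) reports pyruvate formed by GPT2. Enzyme reaction: 10ng/uL GPT2, 2mM L-alanine, 250uM a-KG, 30 min room temperature, pH 7.5; 50uM AOA control.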
NIH3T3 tox – NIH 3T3 cell cytotoxicity | Potency, µM (doses to about 96.7 µM), inactives show at the highest dose activity change, negative = cytotoxicity, usual class: inhibitors | NIH 3T3 viability, CellTiter-Glo ATP luminescence, 48-72 h | AID 1345082 | hit rate 4.3% among 94,000; note: nearly all actives have a fitted effect of over 55% in size
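Luminescent ATP readout (CellTiter-Glo, 10 min RT) after 48 or 72 hr compound exposure of NIH 3T3 cells seeded at 400 cells/well in 1536-well format; quantitative HTS.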
HEK cytotox – kills HEK 293 cells; HEK 293 viability, ATP luminescence (CellTiter-Glo), 48-72 h; Potency, µM (series often up to 115 µM), for inactives: top-dose activity change, negative = cytotoxicity, most hits filed as inhibitors; hit rate 6.6% among 94,000; AID 1345083; note: nearly all actives have a fitted effect of over 60% in size
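Luminescence from cellular ATP, measured with CellTiter-Glo, indicates HEK 293 viability. Cells plated at 250 cells/well are treated with compound for 48 or 72 hr at 37 degree Celsius before reagent addition.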
Luciferase inh – Photinus pyralis luciferase inhibition; purified P. pyralis luciferase, luminescence, biochemical; Potency, µM (top dose mostly 115 µM), usual class: inhibitors; hit rate 2.5% among 76,000; note: nearly all actives have a fitted effect of over 65% in size
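Biochemical qHTS: compound (6-point titration) added to 10uM D-luciferin plus 10uM ATP in Tris acetate pH 7.5 buffer with Mg, Tween-20 and BSA, then purified enzyme at 10nM; light output imaged.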
* = called active by the depositor; i = inactive; ? = inconclusive; / = not tested or not shown; [ ] = remark or other dose. An excerpt weighted towards active compounds, which were near 10% of everything screened. Unless noted, calls come from the whole dose curve; as a rule, active = well fitted curve in the direction sought with a large enough effect; inconclusive = small, poorly fitted or top-dose-only effect, or another doubt; inactive = no such curve, though single readings can be large; an effect the other way counts as inactive or inconclusive. % is set by controls: 0 for no effect and ±100 for the full control effect; potency is the fitted concentration of half-maximal effect.

SMILES	NPR1 antag	GPT2 inhibitor	NIH3T3 tox	HEK cytotox	Luciferase inh
Nc1ccc2c(N3CCCCC3)ncnc2c1	-5%	-16%	-21%	-18%	i
CN(Cc1cccc(-n2cccn2)c1)Cc1nc(-c2cccs2)no1	-8%	0%	-24%	79µM*	i
CNC(=O)c1nc2cccnc2n(Cc2ccccc2)c1=O	/	i	-29%[138 µM]	-12%[172 µM]	/
CCN(CC1CCCO1)C(=O)c1ccc2nc(-c3ccc(F)cc3)cn2c1 (stereo not drawn)	2%	i	-28%	?	?
COc1ccc2nc(C[C@@H]3C[C@@H](C(C)C)[C@H](CNCc4ccccc4)C=C3C)[nH]c2c1	-18%[70.6 µM]	i	50µM*	45µM*	i
Cc1cc(F)ccc1OC1CN(Cc2ccc(C(F)(F)F)cc2)C1	-21%[70.6 µM]	i	?	100µM*	i
COc1ccc(N2CCN(c3nc(C(=O)NC4CC4)cs3)CC2)cc1	?	?	28µM*	32µM*	i
CN1CCCN(C(=O)c2ccc(F)cc2)c2ccccc21	1%	i	?	-18%	i
c1ccc(-c2nc(-c3ccc(OC4CNC4)cc3)no2)cc1	?	i	16µM*	?	4µM*
COc1ccc2[nH]c(C[C@@H]3C[C@@H](C(C)C)[C@H](CN(C)C)C=C3C)nc2n1	-13%[70.6 µM]	2%[88.5 µM]	89µM*	?	i
Cc1noc(-c2ccc3c(c2)OCO3)c1C(=O)NCc1cc(F)cc(F)c1	2%	i	?	32µM*	i
O=C(NCc1cccs1)c1ccc2nnc(-c3ccc(C(F)(F)F)cc3)n2c1	/	-5%	?	?	/
Cc1cc(N2CCN(Cc3nc(-c4cccc(Cl)c4)no3)CC2)cc(C)n1	-12%	i	22µM*	40µM*	i
CCC(CC)C(=O)NC[C@@H]1C=C(C)[C@H](Cc2nc3ccc(OC)cc3[nH]2)C[C@H]1C(C)C	-22%[70.6 µM]	i	?	45µM*	i
Nc1nc(C2CC(N)C2)cc(N2CCCN(Cc3cccs3)CC2)n1 (stereo not drawn)	5%	?	?	45µM*	i
CN(C)c1ccc2nnc(-c3cc(C(=O)Nc4cccc(Cl)c4)ccn3)n2n1	-17%[70.6 µM]	-16%[88.5 µM]	7.9µM*	-28%[172 µM]	i
O=C1CC2(CCN(S(=O)(=O)c3cccs3)CC2)Oc2ccccc21	-2%	i	?	?	i
Cc1ccc(NC(=O)N2CCC(CCNC(=O)c3ccco3)CC2)cc1F	5%	i	?	-16%	i
COc1cccc(N2C(=O)[C@@H]3C[C@@H](NC(=O)CSC)CCN3C2=O)c1	1%[70.6 µM]	-11%[88.5 µM]	-3%[138 µM]	4%[172 µM]	i
Nc1nc(C2CC(O)C2)cc(N2CCC(OCc3ccccn3)CC2)n1 (stereo not drawn)	2%	-9%	?	2%	i
Cc1cnn(CCC(=O)N[C@@H]2COCC[C@H]2OCc2ccccn2)c1	0%	i	2%	i	i
Cc1cc(C)cc(-c2ccc(CN3CCCC3C(=O)NCCCc3ccccc3)cc2)c1 (stereo not drawn)	/	1%	?	?	/
CC1(C(=O)NCC2CC2)CCCc2cnc(NCc3ccccc3)nc21 (stereo not drawn)	-24%[70.6 µM]	-16%[88.5 µM]	?	?	i
S=C(Nc1cccc2ccccc12)N[C@H]1CO[C@H]2[C@@H]1OC[C@H]2OCc1ccccc1	?	2%[88.5 µM]	?	63µM*	i
Cc1cnc(CC2CCN(C(=O)C3CC3)CC2)n1Cc1ccccc1	0%	-16%	?	-14%	i
SMILES	NPR1 antag	GPT2 inhibitor	NIH3T3 tox	HEK cytotox	Luciferase inh
COC(=O)C1CCN([C@H]2[C@@H]3OC[C@@H](O3)[C@@H](NC(=O)Nc3cccc(OC)c3)[C@@H]2O)CC1	5%	-6%	i	i	i
COC(=O)CNC(=O)NCCc1ncc(C)n1Cc1ccccc1	0%	-7%	-9%	-14%	i
O=C1CC2(CCN(C(=O)C3CCN([S+](=O)([O-])c4cccs4)CC3)CC2)Oc2ccccc2N1	/	i	?	28µM*	/
CCOC1CCOC2(CCN(C(=O)c3cccs3)CC2)C1 (stereo not drawn)	/	1%	i	3%	/
CC1=C(C(=O)NC(C)(C)C)C(c2ccc(Cl)cc2)N2C(CC(=O)N3CCCC3)=CSC2=N1 (stereo not drawn)	-17%	i	45µM*	?	i
CCOc1ccccc1CN1CCC2(CCN(C(=O)C3CC3)CC2)Oc2ccccc21	16%	i	25µM*	45µM*	i
Cc1ccc(NC(=O)Cn2c(=O)n(-c3ccccc3)c(=O)c3c2cc(C)n3C)cc1	3%	3%	22µM*	40µM*	i
Cc1ccc(OCc2nc(C3CN(C(=O)c4cc(C)nn4C)C3)no2)cc1	?	i	-24%	45µM*	40µM*
Cc1noc(C)c1CNC(=O)C1CCCNC1 (stereo not drawn)	0%	i	i	16%	i
O=C(c1cccc(Cl)c1)N1CCN(C(=O)c2cccc(-c3ccccn3)c2)CC1	/	i	?	?	/
O=C(c1cccc(Cl)c1)N1CCC(Cc2nc(-c3cnccn3)no2)CC1	-2%	-2%	?	-11%	i
Cc1ccc(Nc2ccnc(N3CCN(C(=O)Cc4ccc(F)cc4)CC3)n2)cc1	/	i	32µM*	?	/
CNC(=O)[C@H]1C[C@H](Oc2cccnc2)CN1C(=O)NCc1ccc(C)cc1	-1%	i	-15%	-5%	i
Cn1ncc2c(C(=O)NC3CCCCCC3)cc(C(C)(C)C)nc21	/	i	?	35µM*	/
COc1ccccc1-c1cccc(CN2CCC(NC(=O)c3ccc(C)cc3)CC2)c1	/	1%	?	50µM*	/
COc1ccc(Nc2cnc3ccc(-c4ccc(F)cc4)nn23)cn1	3%[70.6 µM]	?	35µM*	50µM*	i
CCCCc1cc(C[C@H]2CNCC[C@H]2CC(=O)N(C)Cc2ccccc2)no1	-4%[70.6 µM]	0%[88.5 µM]	?	100µM*	i
COCC(=O)N1CCC(C(=O)N2CCC(c3nc4ncccc4[nH]3)CC2)CC1	/	i	-16%	-9%	/
COc1ccc(Nc2ccnc(N3CCC(C(=O)NCc4ccc(F)cc4)CC3)n2)cc1	/	i	40µM*	?	/
O=C1Nc2ccccc2CC12CCN2Cc1cccc2ccccc12 (stereo not drawn)	-7%[70.6 µM]	-4%[88.5 µM]	89µM*	?	i
COc1ccc(CC(=O)N2CCN(c3nccc(Nc4ccccc4F)n3)CC2)cc1	/	-1%	?	45µM*	/
